The record followed here is PMC4336329 (PLoS ONE, 2015).

The campaign covered roughly 310,000 compounds. About 14,000 (4.5%) showed an effect of 50% or more. The effect is printed as a negative number. The sample holds strong results, similar compounds and a random draw of the others, so the mix is not that of the screen.
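Further: peak tail current of the secondary pulse compared with the same well before compound.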

Sequence of human ether-à-go-go-related gene (hERG) potassium channel (Q12809 whole entry, looked up): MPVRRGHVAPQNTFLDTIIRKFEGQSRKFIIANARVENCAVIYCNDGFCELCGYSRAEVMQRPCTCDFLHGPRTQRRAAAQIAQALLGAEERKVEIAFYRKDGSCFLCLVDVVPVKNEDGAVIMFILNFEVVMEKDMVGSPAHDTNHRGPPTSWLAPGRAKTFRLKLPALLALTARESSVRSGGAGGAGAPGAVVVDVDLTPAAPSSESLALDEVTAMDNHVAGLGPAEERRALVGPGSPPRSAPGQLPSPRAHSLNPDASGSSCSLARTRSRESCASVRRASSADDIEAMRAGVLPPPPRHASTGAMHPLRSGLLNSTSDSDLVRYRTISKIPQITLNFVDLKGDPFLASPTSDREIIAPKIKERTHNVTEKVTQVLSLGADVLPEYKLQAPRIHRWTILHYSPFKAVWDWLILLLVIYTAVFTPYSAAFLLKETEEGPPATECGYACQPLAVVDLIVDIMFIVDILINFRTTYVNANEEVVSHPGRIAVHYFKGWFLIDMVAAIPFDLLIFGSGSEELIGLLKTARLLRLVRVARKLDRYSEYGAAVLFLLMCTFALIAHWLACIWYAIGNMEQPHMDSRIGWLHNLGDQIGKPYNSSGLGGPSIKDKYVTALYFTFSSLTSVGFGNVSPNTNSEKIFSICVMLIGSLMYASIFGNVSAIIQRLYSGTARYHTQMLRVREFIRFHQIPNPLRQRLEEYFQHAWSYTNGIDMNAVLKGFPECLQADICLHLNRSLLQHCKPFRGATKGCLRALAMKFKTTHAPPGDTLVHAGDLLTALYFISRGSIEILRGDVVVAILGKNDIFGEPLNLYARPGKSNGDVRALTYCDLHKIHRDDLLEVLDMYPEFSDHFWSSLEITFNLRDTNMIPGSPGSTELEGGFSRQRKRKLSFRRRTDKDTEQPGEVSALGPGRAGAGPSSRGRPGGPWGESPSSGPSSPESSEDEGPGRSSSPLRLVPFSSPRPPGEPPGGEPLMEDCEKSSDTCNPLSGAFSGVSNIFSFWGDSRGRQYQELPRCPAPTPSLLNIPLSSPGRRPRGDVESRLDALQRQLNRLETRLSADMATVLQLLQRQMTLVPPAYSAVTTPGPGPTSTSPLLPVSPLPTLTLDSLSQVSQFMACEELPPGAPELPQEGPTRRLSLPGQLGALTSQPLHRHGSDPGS

The assay has as its target human ether-à-go-go-related gene (hERG) potassium channel (human, UniProt Q12809). In words: primary screen, population patch clamp on CHO cells stably expressing hERG; higher = less effect of the substance.
Take `CCCCC1=CC2=CC(=O)C(C)(OC(=O)CC)C(=O)C2=CN1c1ccc(OC)cc1` (centres unmarked): the “hERG current change (%, negative = inhibition) at 10uM” value turned out to be -13%.

Turning to `COc1ccc(N(C(=O)c2cccnc2)S(=O)(=O)c2ccc3c4c(cccc24)C(=O)N3C)cc1`, the “hERG current change (%, negative = inhibition) at 10uM” value was found to be 17.7%.

As for `CC(=O)c1cc(C(c2csc(C(C)=O)c2)c2csc(C(C)=O)c2)cs1`, the “hERG current change (%, negative = inhibition) at 10uM” value is recorded as -72.6%.

As for `O=C1CC2(CCN(C(=O)c3c(F)cccc3Cl)CC2)Oc2ccccc21`, the “hERG current change (%, negative = inhibition) at 10uM” value was -41.2%.

In the case of `N=c1c(S(=O)(=O)c2ccc(Cl)cc2)cc2c(=O)n3ccccc3nc2n1Cc1cccnc1`, the “hERG current change (%, negative = inhibition) at 10uM” value was determined as -35.5%.

For the molecule `c1ccc(-c2nc(C3CCCCC3)no2)cc1`, the “hERG current change (%, negative = inhibition) at 10uM” value is -0.00972%.

Regarding `Cc1cc(-c2onc(C)c2C(=O)Oc2ccc(Cl)cc2)no1`, the “hERG current change (%, negative = inhibition) at 10uM” value stood at -2.56%.

For the molecule `O=C(O)CC(CC(=O)Nc1ccccc1C(=O)O)c1ccccc1` (centres unmarked), the “hERG current change (%, negative = inhibition) at 10uM” value is 3.3%.

As for `Cc1ccc(CSCCNC(=O)c2ccccc2)cc1`, the “hERG current change (%, negative = inhibition) at 10uM” value is listed as -13.6%.

In the case of `OCC[C@H]1C[C@H](O)[C@@H](O)[C@@]2(CCCO2)O1`, the “hERG current change (%, negative = inhibition) at 10uM” value is 20.1%.

Consider `Cc1ccc(NC(=O)CSc2nc(=O)cc(N)n2-c2ccccc2)cc1`, for which the “hERG current change (%, negative = inhibition) at 10uM” value was 20.3%.

In the case of `COc1cc(NC(=O)CN2CCN(C(=O)C3CCCO3)CC2)c(OC)cc1Cl` (centres unmarked), the “hERG current change (%, negative = inhibition) at 10uM” value is -12.5%.

As to `CCN1CCN(c2nc3sc4c(c3c(=O)n2-c2ccc(OC)cc2)CCCCC4)CC1`, the “hERG current change (%, negative = inhibition) at 10uM” value is -60.3%.

For the molecule `CCC(C)N(C(=O)Cn1nnc2ccccc21)C(C(=O)Nc1ccc(F)cc1)c1cccc(OC)c1` (centres unmarked), the “hERG current change (%, negative = inhibition) at 10uM” value is reported as -18.8%.

As for `C[C@H]1CN=C(Nc2ccccc2)N1CCCC1CCCC1`, the “hERG current change (%, negative = inhibition) at 10uM” value is -58.7%.

On to `COc1cc(/C=N/Nc2ccc([N+](=O)[O-])cc2S(=O)(=O)N2CCOCC2)cc(OC)c1OC`, for which the “hERG current change (%, negative = inhibition) at 10uM” value is -3.33%.

Consider `CCOc1ccc(S(=O)(=O)N2CCN(C(=O)c3cccnc3)CC2)cc1`, for which the “hERG current change (%, negative = inhibition) at 10uM” value worked out at -29.3%.

Turning to `CCOC(=O)C1CCN(C(=O)C2CCN(S(=O)(=O)N3CCCC3)CC2)CC1`, the “hERG current change (%, negative = inhibition) at 10uM” value was -64.9%.

As to `Cc1ccnc(SCC(=O)N2CCN(c3cccc(Cl)c3)CC2)n1`, the “hERG current change (%, negative = inhibition) at 10uM” value is -25.2%.

Regarding `Oc1ccccc1-c1nc(NC2CCCC2)c2ccccc2n1`, the “hERG current change (%, negative = inhibition) at 10uM” value came out at 17.8%.

As for `CCOc1ccc(NC(=O)CSc2nc(=O)n(Cc3cccnc3)c3c2CCC3)cc1`, the “hERG current change (%, negative = inhibition) at 10uM” value is -8.74%.

Turning to `Cc1ccccc1-c1nc(CN2CCC(C(=O)N3CCC(C(N)=O)CC3)CC2)c(C)o1`, the “hERG current change (%, negative = inhibition) at 10uM” value came out at 2.7%.

In the case of `CC(=O)Nc1ccccc1C(=O)N1CCN(Cc2ccccc2)CC1`, the “hERG current change (%, negative = inhibition) at 10uM” value was 5.02%.

In the case of `COc1cccc(Nc2cc(C)c3ccccc3n2)c1`, the “hERG current change (%, negative = inhibition) at 10uM” value came out at 6.21%.

Turning to `O=C(CSc1nnc(NC(=O)Cc2ccc(F)cc2)s1)NCc1ccco1`, the “hERG current change (%, negative = inhibition) at 10uM” value is reported as 14.3%.

For the molecule `O=C1NC2(CCCCCC2)Cc2ccccc21`, the “hERG current change (%, negative = inhibition) at 10uM” value worked out at -21.2%.
